This passage reports viability results from PubChem BioAssay.

In general, viability refers to a read-out of living cells in per cent, often relative to untreated cells.

Inconclusive results are not listed. Activity calls are given as the source filed them.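 The calls were made as follows: active = viability at or below 27.92% in each of two runs, the all-compound median minus 4 SD; inconclusive = no clear call, values can overlap the other calls; inactive = the rest.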

The assay can be described thus: viability of PTEN-null HCT116 cells – cell-based, HCT116 clonal line, CellTiter-Glo, pilot screen (AID 824).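 Also: 0% = 20 µM Hyamine control and 100% = vehicle cell control.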 As to conditions: HCT116 PTEN-deleted viability, 60 h, at 10 µM, active compounds read low. On the technique in general: ATP-based viability assays read luminescence as a measure of living cells.
As for `CCC(C)NC(=O)CCCCCn1c(=O)[nH]c2cc(OC)c(OC)cc2c1=O` (stereo not given), the viability was 93% (inactive). Take `Cc1ccc(C(C(=O)NC2CCCC2)N2CCCCC2)cc1` (stereo not given): the viability was 90.6% (inactive). Take `COc1ccccc1N1CCN(C(=O)c2ccc(Br)s2)CC1`: the viability is 91.1% (inactive). To `Cc1cc(=O)[nH]c(Cc2ccc(OC(C)C)cc2)n1` belongs 93.2% (inactive); to `Cc1ccc(-c2nnc3ccc(SC(C)C(=O)O)nn23)cc1` (stereo not given), 97.8% (inactive); to `CSc1nnc(-c2ccco2)n1-c1ccccc1`, 90% (inactive). Take `COc1ccc(C2CC(c3cccc(C)c3)n3nc(N)nc3N2)cc1` (stereo not given): the viability is 92.8% (inactive).

For `O=C(COc1ccccc1F)c1ccc(O)cc1O`, the viability was 106% (inactive).

As for `O=C(C1CCN(S(=O)(=O)c2cccc3cccnc23)CC1)N1CCN(C2CCCC2)CC1`, the viability is 99.2% (inactive).

As for `COc1ccc(N2C(=O)C3CCCN3C2c2ccccc2OC)cc1` (stereo not given), the viability is 97.4% (inactive). In the case of `O=S(=O)(Nc1ccc(-c2nc3cccnc3s2)cc1)c1cccs1`, the viability was 95.6% (inactive). Regarding `COc1cc(OC)c(C2CC(=O)N3CN(C)CSC3=C2C#N)cc1OC` (stereo not given), the viability was 97.2% (inactive). Consider `CCOCCn1c(SCc2ccc(C)cc2)nc2c1c(=O)[nH]c(=O)n2C`, for which the viability was 95.1% (inactive). Consider `CC1Oc2ccccc2C=C1C1/C(=C(/O)c2ccccc2)C(=O)C(=O)N1CCCN(C)C` (stereo not given), for which the viability is 97% (inactive).

With `c1ccc2cc3[nH]c(CN4CCCCC4)nc3cc2c1`, the viability is 87.6% (inactive). As to `CCCCCOc1ccc(NC(=O)CCCC(=O)O)cc1`, the viability was 97.8% (inactive).

For the compound `COc1cccc(NC(=O)CSc2nnc(-c3ccc(C)cc3)o2)c1`, the viability is 93.8% (inactive).

For the compound `COCCCN1C(=O)C(O)=C(C(=O)c2ccc(C)o2)C1c1cccc(Br)c1` (stereo not given), the viability is 106% (inactive). As to `CCOc1ccc(OCC)c(S(=O)(=O)NCCCN2CCOCC2)c1`, the viability was 99% (inactive). For the compound `CC1CCc2nn(CC(=O)NCCCN3CCCC3=O)cc2C1` (stereo not given), the viability was 93.7% (inactive). As to `Clc1ccc(Cc2nnc(-c3ccccc3Br)o2)cc1`, the viability was 91.3% (inactive). For the compound `Cc1cc(C)c(C)c(OCC(=O)NCCN(C)C)c1`, the viability is 91.3% (inactive). To `COC(=O)CCS(=O)(=O)c1cc(Cl)ccc1Cl` belongs 94.9% (inactive).

Take `Cn1cccc1Cc1nnc(SCC(=O)N2CCCC2)n1CCc1ccccc1`: the viability is 102% (inactive).

For `CC1NC(=O)NC1CCCCC(=O)O` (stereo not given), the viability was 104% (inactive). As for `CCOC(=O)c1cc(-c2ccc(F)cc2)n(CC(=O)Nc2nccs2)c1C`, the figure is 62.6% (inactive); as for `Cn1c(SCC(=O)Nc2ccccc2F)nnc1-c1cccnc1`, 92.8% (inactive); as for `CCn1cc(C(=O)Nc2ccc3c(c2)OCCO3)c2cc(OC)c(OC)cc2c1=O`, 88.6% (inactive). Turning to `O=C1c2ccccc2C(=O)N1CCCc1nc(-c2ccc(Cl)cc2)no1`, the viability is 100% (inactive).

In the case of `CN1C(=O)c2cccc(NC(=O)Cc3ccccc3)c2C1=O`, the viability is 91.1% (inactive). For the compound `CCc1c(C(C)O)oc2ccc3c(C)cc(=O)oc3c12` (stereo not given), the viability is 82.2% (inactive).

Consider `O=C(NCCc1ccccc1)c1ccncc1`, for which the viability is 93.5% (inactive). As for `Cc1onc(-c2ccccc2Cl)c1C(=O)N(C)C1CCCCC1`, the viability is 63.2% (inactive). With `CCN(CC(=O)NCc1ccc(F)cc1)C(=O)C1CCN(C(=O)Nc2ccccc2)CC1`, the viability is 98.6% (inactive). `CCCCCn1c(=N)n(CC(O)COc2ccccc2OC)c2ccccc21` (stereo not given): the viability is 21.9% (active). Regarding `N#CC1=C(N)Oc2c(sc3ccccc23)C1c1ccco1` (stereo not given), the viability was 65.2% (inactive). `COc1ccccc1N1CCN(Cc2cc(Br)c(O)c3ncccc23)CC1`: the viability was 6.17% (active).

On to `CC(=O)Nc1ccc(S(=O)(=O)N2CCN(c3nc(NC4CCCC4)c4ccccc4n3)CC2)cc1`, for which the viability is 1.7% (active). As for `COc1cc(NC(=O)c2c(-c3ccccc3Cl)noc2C)c2ncccc2c1`, the figure is 64.3% (inactive); as for `O=C(O)CCc1ccc(-c2cccs2)n1NC(=O)c1ccc(Cl)cc1`, 93.9% (inactive).
